TbHK1 inh: Trypanosoma brucei hexokinase 1 inhibitors, primary screen, biochemical, G6PDH-coupled NADH absorbance, MLSCN library; recombinant TbHK1, G6PDH-coupled NADH A340; inhibition, % at 10 µM; actives 0.11% (n = 220,000);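 active means inhibition of 50% or more in the single-dose primary screen; inactive means inhibition below 50%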
INS promoter inh: inhibitors of insulin promoter-driven GFP, primary screen, imaging, TRM-6 cells (human fetal islet line), eGFP reporter, cell count. actives 0.9% (n = 130,000). AID 1273, 2008. reporter expression induced with tamoxifen. inhibition, % at 2 µM;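 active means inhibition above the mean plus 3 SD, with well images judged a real hit on visual review, cut at about 60% in these data, passing the limit was not always enough; inconclusive means inhibition over the cutoff but images rejected on review; inactive means inhibition not above the cutoff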
ROMK mod: ROMK potassium channel modulators, primary screen, cell-based, thallium flux, MLSMR library | ATP-sensitive inward rectifier potassium channel 1 (Homo sapiens), P48048 | Tet-inducible ROMK, thallium flux fluorescence; actives lie on both sides | B-score at 10 µM | actives 2% (n = 130,000);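 active means signal ratio slope over the read window, or its plate-corrected B-score, at least 3 SD from the plate mean, either direction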;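 further: B-score of the F/F0 ratio slope over 7 to 12 s after thallium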
Target sequence (P48048 whole entry, looked up): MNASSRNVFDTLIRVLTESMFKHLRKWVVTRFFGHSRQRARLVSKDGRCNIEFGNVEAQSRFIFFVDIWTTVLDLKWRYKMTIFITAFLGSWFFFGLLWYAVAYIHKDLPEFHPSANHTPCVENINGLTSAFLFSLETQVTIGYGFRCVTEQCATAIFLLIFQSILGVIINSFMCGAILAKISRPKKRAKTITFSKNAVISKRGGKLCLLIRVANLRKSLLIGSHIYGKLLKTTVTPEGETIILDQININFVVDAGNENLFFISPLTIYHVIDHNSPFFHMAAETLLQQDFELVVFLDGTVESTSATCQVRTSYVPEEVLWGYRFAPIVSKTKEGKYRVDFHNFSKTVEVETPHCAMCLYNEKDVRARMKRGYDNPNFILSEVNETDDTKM
Insulin prom up: insulin promoter activators in MIN6 cells, imaging, high-content screening, mouse beta cells; MIN6 insulin promoter-GFP reporter; hits give high values; z-score at 5 µM; actives 0.3% (n = 190,000); AID 1625, 2009;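 active means z-score above 3 at 5 µM with at least 500 cells counted in the well; inconclusive means wells under 500 cells, flagged as cytotoxic or low count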
HSV augment: enhancers of HSV replication in host cells, fold increase, host cell viability. HSV replication augmentation in cells. actives 0.005% (n = 220,000). maximum fold increase; in the data active means maximum fold increase above about 1.5; inconclusive means no clear call, values can overlap the other calls; tested in PC3 cells
ROMK retest: ROMK channel modulator hit retest, confirmation, cell-based, thallium flux, duplicate, resupplied hits. shares compounds with ROMK mod. fluorescence ratio; hits give low values. normalized thallium flux (F/F0 slope) at 10 µM. actives 54% (n = 3,000). AID 1917, 2009;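 active means Flux at 10 µM at least 3 SD below or above vehicle control mean in one or both replicates; inconclusive means no clear call, values can overlap the other calls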
Active calls of the source: *; i = inactive; ? = inconclusive; . = no result shown. The full list was thinned out, with hits kept by preference.

SMILES | TbHK1 inh | INS promoter inh | ROMK mod | Insulin prom up | HSV augment | ROMK retest
COc1ccc(-n2ccnc2SCC(=O)NCc2ccco2)c(OC)c1 | 5.4 | . | 0.119 | -0.8 | i | .
O=[N+]([O-])c1cc(S(=O)(=O)N2CCCCC2)ccc1NCCCN1CCOCC1 | -3.4 | -33.3 | -0.517 | -0.56 | i | .
FC(F)(F)c1cccc(NC(=S)NNC(=S)Nc2cccc(C(F)(F)F)c2)c1 | -5.7 | . | . | -0.76 | i | .
C(#CCN1CCC(Cc2ccccc2)CC1)COCCOCc1ccccc1 | -1.0 | -13.3 | -2.95* | -0.63 | i | 0.0634*
CCN1CCc2c(C#N)c(N3CCOCC3)nc(NCc3ccccc3)c2C1 | -14.7 | -42.9 | -1.72 | -1.18 | . | .
COC(=O)c1ccc(N2CCN(C)CC2)c(NC(=O)c2cccnc2)c1 | -0.2 | . | 1.09 | 0.14 | i | .
CC1(C)Cc2c(sc3c2c(=O)n(-c2cccc(Cl)c2)c(=O)n3CC(N)=O)CO1 | -10.1 | . | . | -0.76 | i | .
COCCNC(=O)CSc1nc(N)c(NC(=O)c2ccccc2F)c(=O)[nH]1 | 1.5 | -12.0 | 1.24 | 0.27 | i | .
O=C(C1CCCN(S(=O)(=O)c2cccc3cccnc23)C1)N1CCN(c2ccc(F)cc2)CC1 (stereo not given) | -13.6 | . | . | -0.14 | i | 0.0713
Cc1ccc(-n2c(C)cc(C3N=C(N)Nc4nc5ccccc5n43)c2C)c(C)c1 (stereo not given) | 2.3 | . | . | -2.57 | i | 0.0466*
C=CCSc1nc2sc(C)c(C)c2c(=O)n1N | -6.3 | 25.0 | 0.666 | -0.55 | i | .
COc1ccc(-c2csc(NC(=O)c3ccccc3NS(=O)(=O)c3ccc(F)c(F)c3)n2)cc1 | -7.9 | . | -0.386 | -4.95 | i | .
Cc1ccc(N/C(=N/S(=O)(=O)c2cccs2)c2ccccc2)c(C)c1 | 3.3 | -92.9 | . | -1.37 | i | .
Cc1nc(CSc2n[nH]c(=O)n2-c2cccc(F)c2)cs1 | 0.1 | . | . | . | i | .
CCOC(=O)C1=C(C)OC(N)=C(C#N)C1c1ccc(C)s1 (stereo not given) | -10.7 | 23.1 | 3.23* | 1.78 | i | 0.0639*
COc1cccc(-c2cc(C(=O)NCc3cccs3)no2)c1 | -10.2 | . | -2.08* | 1.2 | i | 0.0811
O=C(/C=C/c1ccc(Cl)cc1)c1cccnc1 | -35.7 | 44.8 | -8.09* | 0.14 | i | 0.0427*
CC(C(=O)NC(=O)NC1CCCCC1)N1CCN(C(c2ccccc2)c2ccccc2)CC1 (stereo not given) | -10.6 | 2.7 | -3.26* | -0.4 | . | 0.0568*
CN(C(=O)COC(=O)COc1ccc(Cl)cc1)C1CCCCC1 | -2.4 | -30.8 | . | 0.15 | i | 0.0743
CC(=O)Nc1ccc(S(=O)(=O)N2c3ccccc3C(C)=CC2(C)C)cc1 | 1.4 | . | 2.11* | -0.85 | i | 0.0862
COc1ccccc1-c1nn2c(-c3ccco3)nnc2s1 | -13.0 | . | -1.34 | -1.78 | i | 0.0567*
Cc1ccc(CSc2nnc(-c3ccc(NS(=O)(=O)c4ccccc4)cc3)o2)cc1 | 3.0 | 20.0 | 0.239 | -0.07 | i | .
Nc1c(C(=O)N/N=C/c2ccc(Cl)cc2)cnn1-c1ccccc1 | -6.9 | . | -1.62 | -0.2 | i | .
O=C(/C=C/c1ccccc1Cl)Nc1ccc(Cl)cn1 | 2.4 | . | -0.0966 | . | i | .
CN(C)CCNS(=O)(=O)c1ccc(N2CCN(c3ccc(F)cc3)CC2)c([N+](=O)[O-])c1 | 12.4 | 22.2 | -3.98* | -0.22 | i | 0.0645*
SMILES | TbHK1 inh | INS promoter inh | ROMK mod | Insulin prom up | HSV augment | ROMK retest
Cc1c(NC(=O)COC(=O)C2(c3ccc(F)cc3)CCCC2)c(=O)n(-c2ccccc2)n1C | 0.5 | . | 0.753 | 0.38 | i | .
CCCCN1C(=O)C2C(c3ccc(OC)cc3O)NC(CC(C)C)(C(=O)O)C2C1=O (stereo not given) | -2.0 | . | . | -0.47 | i | 0.0804
Cn1c(N)c(C(=O)COC(=O)c2cccnc2Cl)c(=O)n(C)c1=O | -2.1 | 7.1 | . | -0.07 | i | 0.0789
Cc1ccc(S(=O)(=O)NC2=NCN(C3CCCCC3)CN2)cc1 | -1.6 | -125.0 | . | 0 | . | ?
Cc1cc2c(c(N)n1)c(=O)oc1ccccc12 | -10.8 | . | -0.448 | 0.02 | i | .
CCC(C)(C)NC(=O)C(c1ccc(F)cc1)N(Cc1ccccc1)C(=O)c1cnccn1 (stereo not given) | -2.5 | . | 1.04 | 0.54 | i | .
Cc1ccc(-n2nnnc2Sc2ccc(S(=O)(=O)NCCN(C)C)cc2[N+](=O)[O-])cc1 | 1.3 | -7.7 | -3.54* | ? | i | 0.0573*
CCOC(=O)NC(Nc1sc2c(c1C(=O)OC)CCN(C)C2)(C(F)(F)F)C(F)(F)F | -2.9 | 44.4 | -0.0396 | -0.02 | i | 0.0756
